From PubChem BioAssay (Tox21)
Unmarked numbers belong to inactive results. Activity calls are given as the source filed them. The call rests on the fitted dose curve; in most records, active means well fitted curve in the direction sought with a large enough effect in the repeat runs; inconclusive means weak or mixed curves; inactive means flat fitted curve, though single readings scatter.

Experiment: qHTS assay to test for compound auto fluorescence at 460 nm (blue) in HEK293 cells (AID 720678)
Settings: blue autofluorescence 405/460 nm; series mostly up to 91.3 µM; fluorescence, % of triamterene: at the top concentration
Description: National Center for Advancing Translational Sciences [NCATS]
NIH Chemical Genomics Center [NCGC]
U.S. Environmental Protection Agency [EPA]
National Institutes of Environmental Health Sciences [NIEHS]
National Toxicology Program [NTP]
U.S. Food and Drug Administration [FDA]
Compound auto fluorescence often interferes with screening of the compound library against various biological targets and signaling pathways. Some of these compounds may have fluorophoric properties. Such properties may interfere with the assay outputs resulting in false positives and/or negatives. To decrease such complications and ensure the compound activities are relevant in terms of biological response, the Tox21 10K compound library was screened for auto fluorescence.
From the fluorophores used as reporter signals in our screening assays, the auto fluorescence equivalencies of compounds against three fluorophores have been evaluated: Triamterene, Fluorescein and Rose Bengal sodium for blue, green and red fluorescence, respectively. The fluorescence intensities were measured using Excitation/Emission wavelengths at 405/460nm, 485/535nm and 540/590nm for blue, green and red labels, respectively. This assay includes the blue fluorescence data.
Tox21 Assay Protocol Summary:
2,000 HEK293 cells in 5 uL of culture medium containing 10% dialyzed FBS per well were dispensed into black wall/clear bottom 1536-well plates using a Multidrop Combi Dispenser (Thermo Scientific). The assay plates were incubated for 4-5 hr at 37C to allow cell attachment to the well bottom, followed by the transfer of 23 nL compound or DMSO vehicle by a pintool work station (Kalypsys, San Diego, CA). After the assay plates were incubated overnight at 37C and 5% CO2, fluorescence intensities in the assay plates were measured by an Envision (PerkinElmer, Shelton, CT) plate reader using three labels for measuring blue, green and red fluorescence at […] 460, 535 and 590nm respectively.
On the % scale 0 is the no-effect control and ±100 the full control effect.

Compared with `C=CCC1([C@H](C)CCC)C(=O)NC(=O)NC1=O`, `CC1C(=O)C[C@]2(C(C)C)C[C@H]12` (stereo not given in full) is lower in “fluorescence, % of triamterene” value: 0.0481% for the first, -0.0062% for the second.

Going from `CCOC(=O)COc1cc(-c2nn(C)c(OC(F)F)c2Cl)c(F)cc1Cl` to `O=C(NC(=O)c1c(F)cccc1F)Nc1cc(Cl)c(Oc2ncc(C(F)(F)F)cc2Cl)c(Cl)c1`, the “fluorescence, % of triamterene” value rises from -0.269% to -0.0326%.

First: C/C(=C\c1ccccc1)[N+](=O)[O-]
Second: CC(C)(OO)c1ccccc1
The “fluorescence, % of triamterene” value of the first is higher: 0.106% for the first, -0.0229% for the second.

Compared with `Cc1ccccc1CCl`, `COP(=S)(Oc1cc(Cl)c(Br)cc1Cl)c1ccccc1` (stereo not given) is lower in “fluorescence, % of triamterene” value: 0.0755% for the first, -0.137% for the second.

Going from `O=C(O)C1(c2ccc3c(c2)OC[C@H](Cc2ccc(-c4ccccc4)cc2)[C@H]3O)CCCC1` to `O=C(O)c1ccccc1C(=O)Nc1cccc2ccccc12`, the “fluorescence, % of triamterene” value rises from -0.0879% to 0.372%.

First: Cl/C=C\C[N+]12CN3CN(CN(C3)C1)C2
Second: CCC(Cl)CCl (stereo not given)
The “fluorescence, % of triamterene” value of the first is higher: 5.23% for the first, -0.0516% for the second.

Going from `Nc1ccc([N+](=O)[O-])cc1[N+](=O)[O-]` to `O=[N+]([O-])c1cc(C(F)(F)F)cc([N+](=O)[O-])c1Cl`, the “fluorescence, % of triamterene” value falls from -0.28% to -0.751%.

First: CC1(C)[C@H](C=C(Cl)Cl)[C@@H]1C(=O)O[C@@H](C#N)c1cccc(Oc2ccccc2)c1
Second: CCOC(=O)[C@]1(c2ccccc2)Oc2ccccc2[C@@H]1N
The “fluorescence, % of triamterene” value of the first is lower: 0.0359% for the first, 0.0877% for the second.

First: O=C(O)COc1ccc(Cl)cc1
Second: O=C(Nc1ccccc1)Nc1ccnc(Cl)c1
The “fluorescence, % of triamterene” value of the first is lower: -0.17% for the first, -0.0737% for the second.

Compared with `II`, `O=S1OC[C@@H]2[C@H](CO1)[C@]1(Cl)C(Cl)=C(Cl)[C@@]2(Cl)C1(Cl)Cl` (stereo not given in full) is lower in “fluorescence, % of triamterene” value: 0.0324% for the first, 0.0231% for the second.

First: CC(C)O.CC(C)O.OCCN(CCO)CCO.OCCN(CCO)CCO.[Ti]
Second: CC(Cl)C(C)Cl (stereo not given)
The “fluorescence, % of triamterene” value of the first is higher: 0.0452% for the first, -0.0417% for the second.

Compared with `BrCCCCBr`, `CCCCNP(N)(N)=S` is lower in “fluorescence, % of triamterene” value: -0.0035% for the first, -0.0652% for the second.

Going from `ClP(Cl)(Cl)(Cl)Cl` to `OC(c1ccc(Cl)cc1)(c1ccc(Cl)cc1)c1cccnc1`, the “fluorescence, % of triamterene” value falls from 0.185% to 0.0241%.

Compared with `C=C(C#N)CCC#N`, `NS(=O)(=O)C(F)(F)C(F)(F)C(F)(F)C(F)(F)C(F)(F)C(F)(F)C(F)(F)C(F)(F)F` is higher in “fluorescence, % of triamterene” value: 0.0716% for the first, 0.0755% for the second.

For `Cn1sc(Cl)cc1=O`, the outcome was “inactive”.
With `O=C1CN=C(c2ccccc2)c2cc(Cl)ccc2N1CC1CC1` the outcome was “inactive”.

Going from `O=C(N[C@H](c1ccccc1)[C@@H]1CN2CCC1CC2)c1c(Cl)ccc(C(F)(F)F)c1Cl` to `COc1cc(CC(C)N)cc2c1OCO2` (stereo not given), the “fluorescence, % of triamterene” value falls from -0.0273% [at 95.7 µM] to -0.275% [at 95.7 µM].

Going from `C=CC(=O)OCC(C)O` (stereo not given) to `CCOS(C)(=O)=O`, the “fluorescence, % of triamterene” value falls from 0.0111% [at 95.7 µM] to -0.277% [at 95.7 µM].

Going from `C[C@H]1CNCCc2ccc(Cl)cc21` to `CC[C@H]1C[C@H]2[C@@H]3CCC4=CC(=O)CC[C@@H]4[C@H]3CC[C@]2(C)[C@H]1O`, the “fluorescence, % of triamterene” value falls from 0.2% [at 46 µM] to 0.0717% [at 46 µM].

Compared with `COC(=O)C(Cl)C(=O)OC`, `CNC(C)Cc1ccccc1OC` (stereo not given) is higher in “fluorescence, % of triamterene” value: 0.214% [at 46 µM] for the first, 0.225% [at 46 µM] for the second.

Going from `CC(C)N(CCC(C(N)=O)(c1ccccc1)c1ccccn1)C(C)C` (stereo not given) to `O=[Se]=O`, the “fluorescence, % of triamterene” value falls from 0.0789% [at 46 µM] to -0.0899% [at 46 µM].
